Records with an inconclusive call do not appear. Unless noted, calls follow the shape of the dose curve; as a rule, active = well fitted curve in either direction with a large enough effect (not every such curve was filed as active); inconclusive = small, poorly fitted or top-dose-only effect, or another doubt; inactive = flat fitted curve, though single readings scatter.
Legend:
[1] = AP1 Signaling Pathway (AID 357); settings: ME-180 AP-1-bla reporter, EGF-induced, beta-lactamase ratio, 5 h; at 17.2 µM (top of the series) unless noted;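 also: ME-180 reporter cells stimulated with EGF at its EC50 level; % is scaled to controls: 0 for no effect and ±100 for the full control effect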
Method in brief: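 Modulation of EGF-driven AP-1 transcription was assessed with a beta-lactamase reporter in ME-180 cells. Compound and EC50 EGF were co-incubated 5 hours at 37 °C before 2.5-hour CCF4 loading at room temperature and dual-emission reading.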

[2] = NFAT Signaling Pathway (AID 444); settings: Jurkat NFAT-bla M1, carbachol, beta-lactamase ratio, 5 h; at 17.2 µM (top of the series) unless noted;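 also: carbachol stimulus at about its EC50 of 1 µM final; % is scaled to controls: 0 for no effect and ±100 for the full control effect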
Method in brief: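 Jurkat cells carrying an NFAT-driven β-lactamase reporter and co-transfected muscarinic M1 receptor were treated with compound plus carbachol (1 uM final, an EC50 level) for 5 h at 37 °C. CCF4 loading followed for 1 h at RT; 460/530 nm ratio gave %activity.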

[3] = Stat Signaling Pathway (AID 446); settings: ME-180 (cervical carcinoma) SIE beta-lactamase reporter, IL-6 stimulated, 5 h; at 17.2 µM (top of the series) unless noted;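 also: ME-180 cervical cancer cells given 40 pM IL-6 alongside compound; SIE-controlled beta-lactamase reporter measured as 460/530 nm FRET emission ratio; % is scaled to controls: 0 for no effect and ±100 for the full control effect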
Method in brief: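 Emission at 460 and 530 nm (excitation 405 nm) reports SIE-controlled beta-lactamase in ME-180 cells. Cells received compound with 40 pM IL-6 for 5 hrs at 37 C; data scaled between 300 pM IL-6 and 125 nM JAK-inhibitor controls.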

[4] = target: Glucocorticoid receptor (Homo sapiens) (UniProt P04150); experiment: GR-GFP Redistribution (AID 450;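 active = compounds whose dose series gives a full or clear partial fitted curve of increased nuclear translocation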; also: potency is read from the fitted curve at half-maximal effect)
Chain of Glucocorticoid receptor (Homo sapiens) (P04150 whole entry, looked up): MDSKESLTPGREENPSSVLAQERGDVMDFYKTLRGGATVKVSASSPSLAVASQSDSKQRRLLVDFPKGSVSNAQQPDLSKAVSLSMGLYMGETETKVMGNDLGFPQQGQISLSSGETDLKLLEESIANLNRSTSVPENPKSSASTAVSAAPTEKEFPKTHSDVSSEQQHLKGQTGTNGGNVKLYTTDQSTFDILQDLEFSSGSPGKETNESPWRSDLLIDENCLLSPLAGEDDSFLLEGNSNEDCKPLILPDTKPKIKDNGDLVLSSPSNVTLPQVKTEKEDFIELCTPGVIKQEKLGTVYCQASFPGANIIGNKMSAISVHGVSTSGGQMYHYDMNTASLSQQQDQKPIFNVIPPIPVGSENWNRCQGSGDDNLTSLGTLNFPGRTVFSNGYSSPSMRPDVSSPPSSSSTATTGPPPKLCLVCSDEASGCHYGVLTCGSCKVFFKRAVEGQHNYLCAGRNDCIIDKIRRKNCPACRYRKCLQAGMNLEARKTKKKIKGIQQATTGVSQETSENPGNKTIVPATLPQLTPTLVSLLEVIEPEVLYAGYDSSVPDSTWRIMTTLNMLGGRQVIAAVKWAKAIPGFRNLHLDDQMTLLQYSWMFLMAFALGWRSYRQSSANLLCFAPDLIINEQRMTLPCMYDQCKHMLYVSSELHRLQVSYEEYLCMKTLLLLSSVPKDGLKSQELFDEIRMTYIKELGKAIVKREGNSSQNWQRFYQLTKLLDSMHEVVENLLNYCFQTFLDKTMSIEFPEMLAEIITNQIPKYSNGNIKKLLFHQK

O=C(COc1ccc(F)cc1)OCCN1CCOCC1
inactive: activity change, negative = inhibition [1] -4.17% | activity change, negative = inhibition [2] -0.67% | activity, negative = inhibition [3] 11.3% | Potency [4] > 20.6 µM

COc1cccc(/C(O)=C2/C(=O)C(=O)N(CCN(C)C)C2c2ccc(Br)cc2)c1 (stereo not given)
inactive: activity change, negative = inhibition [1] -1.11% | activity change, negative = inhibition [2] 20.3% | activity, negative = inhibition [3] 0.896% | Potency [4] > 20.6 µM

C=CCn1c(SCC(=O)NC23CC4CC(CC(C4)C2)C3)nc(O)cc1=O
inactive: activity change, negative = inhibition [1] 8.04% | activity change, negative = inhibition [2] -3.75% | activity, negative = inhibition [3] -2.84% | Potency [4] > 20.6 µM

O=C1CC(C(=O)O)c2ccccc2N1 (stereo not given)
inactive: activity change, negative = inhibition [1] 2.72% | activity change, negative = inhibition [2] -1.33% | activity, negative = inhibition [3] 6.42% | Potency [4] > 20.6 µM

CCOC(=O)CCc1c(C)c(C#N)c2nc3ccccc3n2c1-n1ccnc1C
inactive: activity change, negative = inhibition [1] -3.36% | activity change, negative = inhibition [2] -1.61% | activity, negative = inhibition [3] -4.34% | Potency [4] > 20.6 µM

COc1ccccc1C(CC(=O)Nc1nccs1)c1ccco1 (stereo not given)
inactive: activity change, negative = inhibition [1] -11.9% | activity change, negative = inhibition [2] -20.1% | activity, negative = inhibition [3] -11.3% | Potency [4] > 20.6 µM

CC12CN3CC(C)(CN(C1)C3c1ccc(Cl)cc1Cl)C2O (stereo not given)
inactive: activity change, negative = inhibition [1] 3.94% | activity change, negative = inhibition [2] -12% | activity, negative = inhibition [3] 3.23% | Potency [4] > 20.6 µM

Cn1c(=O)c2c(nc(Br)n2Cc2ccc3ccccc3c2)n(C)c1=O
inactive: activity change, negative = inhibition [1] -1.43% | activity change, negative = inhibition [2] -13.6% | activity, negative = inhibition [3] -5.3% | Potency [4] > 20.6 µM

O=C1[C@@H]2[C@H](C(=O)N1n1cnnc1)[C@H]1C=C[C@@H]2C1
inactive: activity change, negative = inhibition [1] -2.82% | activity change, negative = inhibition [2] 1.6% | activity, negative = inhibition [3] 3.44% | Potency [4] > 20.6 µM

CC(C)CNc1nc2c(c(=O)n(C)c(=O)n2C)n1Cc1cccc(Br)c1
inactive: activity change, negative = inhibition [1] -13.5% | activity change, negative = inhibition [2] -2.14% | activity, negative = inhibition [3] -18.2% | Potency [4] > 20.6 µM

CC1(c2cnc(Nc3ccccc3)s2)CCC(=O)O1 (stereo not given)
inactive: activity change, negative = inhibition [1] -10.6% | activity change, negative = inhibition [2] -7.05% | activity, negative = inhibition [3] 22.3% | Potency [4] > 20.6 µM

CCN1CCCC1Cn1cnc2c([nH]c3ccc(C)cc32)c1=O (stereo not given)
inactive: activity change, negative = inhibition [1] -6.04% | activity change, negative = inhibition [2] 8.74% | activity, negative = inhibition [3] 3.87% | Potency [4] > 20.6 µM

COC(=O)CCc1c(C)[nH]c(C(=O)OCc2ccccc2)c1C
inactive: activity change, negative = inhibition [1] -13.9% | activity change, negative = inhibition [2] -4.78% | activity, negative = inhibition [3] 5.36% | Potency [4] > 20.6 µM

O=C(O)c1ccc(COCC(F)(F)C(F)F)o1
inactive: activity change, negative = inhibition [1] 10.1% | activity change, negative = inhibition [2] 28.1% | activity, negative = inhibition [3] 2.03% | Potency [4] > 20.6 µM

CC12CCC(C(=O)NCCCN3CCOCC3)(OC1=O)C2(C)C (stereo not given)
inactive: activity change, negative = inhibition [1] 12% | activity change, negative = inhibition [2] 10.5% | activity, negative = inhibition [3] 3.88% | Potency [4] > 20.6 µM

N#CC1=C(N)OC2=C(C(=O)CCC2)C1CCc1ccccc1 (stereo not given)
inactive: activity change, negative = inhibition [1] -2.2% | activity change, negative = inhibition [2] -13.6% | activity, negative = inhibition [3] 8.87% | Potency [4] > 20.6 µM

COc1cccc(/C(O)=C2\C(=O)C(=O)N(c3ccccn3)C2c2ccccc2OC)c1 (stereo not given)
inactive: activity change, negative = inhibition [1] -8.01% | activity change, negative = inhibition [2] 11.4% | activity, negative = inhibition [3] 1.49% | Potency [4] > 20.6 µM

Cn1c(=O)c2c3c(sc2n2c(SCC(=O)c4ccccc4)nnc12)COC(C)(C)C3
inactive: activity change, negative = inhibition [1] 5.44% | activity change, negative = inhibition [2] -28.1% | activity, negative = inhibition [3] 4.51% | Potency [4] > 20.6 µM

O=C1C=C(NCCNc2c(F)c(F)c(CO)c(F)c2F)CCC1
inactive: activity change, negative = inhibition [1] -0.699% | activity change, negative = inhibition [2] -5.54% | activity, negative = inhibition [3] 2.13% | Potency [4] > 20.6 µM

O=C1c2ccccc2C(=O)N1CCN1CCc2ccccc21
inactive: activity change, negative = inhibition [1] -29% | activity change, negative = inhibition [2] 1.23% | activity, negative = inhibition [3] -3.43% | Potency [4] > 20.6 µM

CCCCSc1nnc(-c2ccc(NC(C)=O)cc2)n1C
inactive: activity change, negative = inhibition [1] -14.2% | activity change, negative = inhibition [2] 12.4% | activity, negative = inhibition [3] 0.987% | Potency [4] > 20.6 µM

CCN(CC)CCCN1C(=O)C(=O)/C(=C(/O)c2ccc3c(c2)CC(C)O3)C1c1cccnc1 (stereo not given)
inactive: activity change, negative = inhibition [1] 4.22% | activity change, negative = inhibition [2] 11.9% | activity, negative = inhibition [3] 9.37% | Potency [4] > 20.6 µM

COc1ccccc1NC(=O)CSc1nnc(-c2ccc(NC(C)=O)cc2)n1C
inactive: activity change, negative = inhibition [1] -3.49% | activity change, negative = inhibition [2] -2.99% | activity, negative = inhibition [3] -0.879% | Potency [4] > 20.6 µM

Cc1ccc(-c2nn(C)c(=O)c3ccccc23)cc1CNC(=O)CSc1nc2ccccc2o1
inactive: activity change, negative = inhibition [1] -10.6% | activity change, negative = inhibition [2] -12.2% | activity, negative = inhibition [3] -16.9% | Potency [4] > 20.6 µM

COc1ccc(-c2nnc3sc(COc4ccccc4)nn23)cc1
inactive: activity change, negative = inhibition [1] -22.1% | activity change, negative = inhibition [2] -15.2% | activity, negative = inhibition [3] -8.06% | Potency [4] > 20.6 µM

Reference: PubChem BioAssay (NCATS)
